Values joined by “and” are separate entries in the source; they are usually repeats but may differ in a detail not shown here. Identical values can stand only once. Some compounds were tested as several samples or in several runs, with calls that do not always agree. Active and inactive are the calls of the source. The calls were made as follows: active = hit-call score of the fitted dose curve at least 0.9, where 1 is the maximum; inactive = score below 0.9.

The test can be described thus: BSK_3C_uPAR: BioMAP Diversity Plus: 3C Assay for Urokinase-type plasminogen activator receptor (uPAR) Biomarker Activity (AID 2282998). Particulars: BioMAP 3C HUVEC, uPAR biomarker ELISA; actives raise or lower the signal. Here is the method:
BSK_3C is a cell-based, multiplexed-readout assay that uses umbilical vein endothelium, a human vascular primary cell, with measurements taken at 24 hours after chemical dosing in a 96-well plate.BSK_3CAR is an assay component measured in the BSK_3C assay. It measures uPAR antibody related to regulation of gene expression using ELISA technology.Data from the assay component BSK_3CAR was analyzed into 1 assay endpoint. This assay endpoint, BSK_3CAR, was analyzed with bidirectional fitting relative to DMSO as the negative control and baseline of activity. Using a type of binding reporter, gain or loss-of-signal activity can be used to understand changes in the signaling as they relate to the gene PLAUR. Furthermore, this assay endpoint can be referred to as a primary readout, because this assay has produced multiple assay endpoints where this one serves a signaling function. To generalize the intended target to other relatable targets, this assay endpoint is annotated to the cytokine intended target family, where the subfamily is plasmogen activator.
The levels of cell surface (or secreted, indicated by the prefix "s") biomarker endpoints were measured by ELISA. Overt cytotoxicity to cells in confluent adherent cultures (all systems other than the BT system) was assessed by measuring total protein levels using sulforhodamine B (SRB) staining in parallel cultures at the time of biomarker measurements, indicated as SRB endpoints. For proliferation assays for adherent cell types, individual cell types are cultured at sub-confluence and relative cell numbers quantified by SRB staining at time points optimized for each system (48 h: 3C and CASM3C systems; 72 h: BT and HDF3CGF systems; 96 h: SAg system). SRB was performed by staining cells with 0.1% SRB after fixation with 10% TCA and reading wells at 560 nm.Viability and proliferation of PBMC (T cells) was quantified by Alamar Blue reduction for the SAg and BT systems. For PBMC viability (referred to as PBMC Cytotoxicity within the assay endpoint names), cells were plated (75,000/well in a 96-well plate) and then chemical samples added for 1 h before addition of activators, SEB and TSST-1 (20 ng/mL final concentration each). Cells were incubated for 90 h. Then, Alamar Blue (20 uL/well) (Invitrogen, Cat DAL1100) was added for 6 h, and the plates were read with a fluorescence microplate reader at 546/580 nm (excitation/emission). For PBMC proliferation, cells were plated and activated as above but incubated for only 16 h prior to addition of Alamar Blue. Plates were read after 6 h.
Consider `CCCOC(=O)c1ccc(O)cc1`, for which the result was inactive. Usually AC50 stands for the concentration at which the activity in the assay is half-maximal. For `CC#C[C@]1(O)CC[C@H]2[C@@H]3CCC4=CC(=O)CCC4=C3[C@@H](c3ccc(N(C)C)cc3)C[C@@]21C`, the concentration at half-maximal activity (AC50) was 31.2 µM (active). In the case of `Cc1oc(-c2ccccc2)nc1CCOc1ccc(C[C@H](Nc2ccccc2C(=O)c2ccccc2)C(=O)O)cc1`, the AC50 is 14.6 µM (active). `Oc1cccc(O)c1`: the outcome was inactive. `O=C(O)c1ccccc1C(c1ccc(O)cc1)c1ccc(O)cc1`: the result was inactive. `Oc1cc2ccccc2c2ccccc12`: the AC50 is 11.2 µM (active).

As to `O=C(OCCOCCOC(=O)c1ccccc1)c1ccccc1`, the result was inactive. On to `CCc1ccc(CCOc2ccc(CC3SC(=O)NC3=O)cc2)nc1` (stereo not given), for which the outcome was inactive. `OCCC(F)(F)C(F)(F)C(F)(F)C(F)(F)C(F)(F)C(F)(F)F`: the concentration at half-maximal activity (AC50) is 43.6 µM (active) and 47.3 µM (active); the outcome was inactive. As for `CCC(C)(C)C1CCC(O)CC1` (stereo not given), the result was inactive. The same measure, in the same setting: the value for `CN(C)C=O` was “inactive”. As for `CC(=O)NC1(c2cccc(F)c2)CCN(CC[C@@]2(c3ccc(Cl)c(Cl)c3)CN(c3ccccc3)C(=O)CO2)CC1`, the AC50 was 20.4 µM (active). With `CCCCC(CC)COC(=O)CCCCC(=O)OCC(CC)CCCC` (stereo not given), the result was inactive. The same measure, in the same setting: the entry for `CC(C)(C)c1cc(C(C)(C)C)c(O)c(C(C)(C)C)c1` is “inactive”.

Consider `CCCOc1sc(C(=O)N2CCC(c3cc(CN)ccc3F)CC2)c(C)c1Br`, for which the concentration at half-maximal activity (AC50) is 5.41 µM (active). As for `CCCCC(CC)COC(=O)CCCCC(=O)OCc1ccccc1` (stereo not given), the result was inactive. Turning to `Nc1cccc2c(N)cccc12`, the result was inactive. Take `CC(O)CO` (stereo not given): the result was inactive.

Turning to `CC(C)(C)c1cccc(C(C)(C)C)c1O`, the outcome was inactive. For the compound `CCCCOCCO`, the result was inactive. Turning to `COCC(C)O` (stereo not given), the outcome was inactive.

For `CC(C)(C)c1ccc(O)c(C(C)(C)C)c1`, the AC50 was 9.34 µM (active). In the case of `ClC1=C(Cl)C(Cl)(Cl)C(Cl)=C1Cl`, the concentration at half-maximal activity (AC50) is 5.21 µM (active). For the compound `OCCC(F)(F)C(F)(F)C(F)(F)C(F)(F)C(F)(F)C(F)(F)C(F)(F)C(F)(F)F`, the AC50 was 19.5 µM (active) and 16.5 µM (active); the outcome was inactive.

`CC1=C(/C=C/C(C)=C/C=C/C(C)=C/C(=O)O)C(C)(C)CCC1`: the result was inactive.

Regarding `CCCCCCCCCCCCN1CCCC1=O`, the half-maximal activity concentration (AC50) is 31.1 µM (active). In the case of `CCOC(=O)CC(O)(CC(=O)OCC)C(=O)OCC`, the outcome was inactive. Regarding `COCC(C)OCC(C)O` (stereo not given), the result was inactive. In the case of `CCCCCCC(=O)O`, the result was inactive. Consider `C=C(C)C(=O)OCCC(F)(F)C(F)(F)C(F)(F)C(F)(F)C(F)(F)C(F)(F)F`, for which the result was inactive. As to `c1ccc2c(c1)ccc1ccccc12`, the outcome was inactive. Consider `CCCCCCCC(=O)O`, for which the result was inactive. Regarding `O=[N+]([O-])c1ccc(O)cc1`, the outcome was inactive. Turning to `CC[C@H](C)[C@@H](C(=O)O)n1sc2ccccc2c1=O`, the result was inactive.

Turning to `C#C[C@]1(O)CC[C@H]2[C@@H]3CCC4=CC(=O)CC[C@@H]4[C@H]3CC[C@@]21C`, the AC50 was 5.42 µM (active).

Turning to `CCCCCCCCOC(=O)CCCCCCCCC(=O)OCCCCCCCC`, the outcome was inactive.

Consider `CCC(=C(c1ccc(O)cc1)c1ccc(OCCN(C)C)cc1)c1ccccc1`, for which the AC50 is 7.66 µM (active).

With `C[C@@H]1C[C@H]2[C@@H]3CCC4=CC(=O)C=C[C@]4(C)[C@@]3(F)[C@@H](O)C[C@]2(C)[C@@]1(O)C(=O)COP(=O)(O)O`, the result was inactive.
